From PubChem BioAssay (NCATS)
Records with an inconclusive call do not appear. Calls of active or inactive are those of the source. The call rests on the fitted dose curve; in most records, active means well fitted curve in the direction sought with a large enough effect; inconclusive means small, poorly fitted or top-dose-only effect, or another doubt; inactive means no such curve, though single readings can be large; an effect the other way counts as inactive or inconclusive.

What was measured:
[1] = Quantitative High-Throughput drug screen in 47 multiple myeloma cell lines against the NCATS MIPE library collection: Karpas25_ECACC cell viability assay (AID 1918968; further: nearly all actives have a fitted effect of over 35% in size)
How it was run: (§1)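 Primary qHTS used for cherry-picking: cells at 500/well, library compounds for 48 h (37C, 5% CO2), luminescent ATP assay.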

[2] = Quantitative High-Throughput drug screen in 47 multiple myeloma cell lines against the NCATS MIPE library collection: KMS27_JCRB cell viability assay (AID 1918970); further: nearly all actives have a fitted effect of over 30% in size
How it was run: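 CellTiter-Glo luminescence after 48 h drug exposure at 37 °C; 500 cells/well, 1536-well format, pin-tool compound addition; DMSO = 100%, media-only = 0% viability.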

[3] = Quantitative High-Throughput drug screen in 47 multiple myeloma cell lines against the NCATS MIPE library collection: KMS12BM_JCRB cell viability assay (AID 1918971); further: nearly all actives have a fitted effect of over 35% in size
How it was run: (§2)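 Relative luminescence from CellTiter-Glo served as the viability signal, referenced to DMSO-treated (100%) and cell-free medium (0%) controls. Treatment lasted 48 hours at 37C with 500 cells per well.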

[4] = Quantitative High-Throughput drug screen in 47 multiple myeloma cell lines against the NCATS MIPE library collection: KMS12PE_JCRB cell viability assay (AID 1918972); further: nearly all actives have a fitted effect of over 30% in size
How it was run: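 Inhibition of cell viability is measured here. Each line was plated at 500 cells per well, treated with MIPE 4.0 drugs, kept 48 hours at 37C, then assayed for ATP content by CellTiter-Glo luminescence.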

[5] = Quantitative High-Throughput drug screen in 47 multiple myeloma cell lines against the NCATS MIPE library collection: KMS26_JCRB cell viability assay (AID 1918975); further: nearly all actives have a fitted effect of over 45% in size
How it was run: as §2

[6] = Quantitative High-Throughput drug screen in 47 multiple myeloma cell lines against the NCATS MIPE library collection: NCIH929_DSMZ cell viability assay (AID 1918978); further: nearly all actives have a fitted effect of over 35% in size
How it was run: (§3)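 ATP-based luminescence (CellTiter-Glo, 5 min RT incubation) quantified surviving cells following two days' treatment with MIPE 4.0 agents at 37 °C, 5% CO2.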

[7] = Quantitative High-Throughput drug screen in 47 multiple myeloma cell lines against the NCATS MIPE library collection: OCIMY1_PLB cell viability assay (AID 1918979); further: nearly all actives have a fitted effect of over 35% in size
How it was run: as §3

[8] = Quantitative High-Throughput drug screen in 47 multiple myeloma cell lines against the NCATS MIPE library collection: LP1_DSMZ cell viability assay (AID 1918982); further: nearly all actives have a fitted effect of over 35% in size
How it was run: as §3

[9] = Quantitative High-Throughput drug screen in 47 multiple myeloma cell lines against the NCATS MIPE library collection: L363_DSMZ cell viability assay (AID 1918984); further: nearly all actives have a fitted effect of over 40% in size
How it was run: as §3

[10] = Quantitative High-Throughput drug screen in 47 multiple myeloma cell lines against the NCATS MIPE library collection: MM1S_ATCC cell viability assay (AID 1918980); further: nearly all actives have a fitted effect of over 45% in size
How it was run: as §3

[11] = Quantitative High-Throughput drug screen in 47 multiple myeloma cell lines against the NCATS MIPE library collection: MM1R_ATCC cell viability assay (AID 1918981); further: nearly all actives have a fitted effect of over 35% in size
How it was run: as §3

[12] = Quantitative High-Throughput drug screen in 47 multiple myeloma cell lines against the NCATS MIPE library collection: KMS28PE_JCRB cell viability assay (AID 1918983); further: nearly all actives have a fitted effect of over 35% in size
How it was run: as §3

[13] = Quantitative High-Throughput drug screen in 47 multiple myeloma cell lines against the NCATS MIPE library collection: KMS21BM_JCRB cell viability assay (AID 1918974); conditions: ATP luminescence, 48 h; viability: at 45.8 µM (top of the series) unless noted
How it was run: as §1

[14] = Quantitative High-Throughput drug screen in 47 multiple myeloma cell lines against the NCATS MIPE library collection: MMM1_PLB cell viability assay (AID 1918976); further: nearly all actives have a fitted effect of over 35% in size
How it was run: as §3

[15] = Quantitative High-Throughput drug screen in 47 multiple myeloma cell lines against the NCATS MIPE library collection: OCIMY7_PLB cell viability assay (AID 1918987); conditions: OCI-MY7 myeloma viability, CellTiter-Glo ATP, 48 h; viability (% of DMSO): at 45.8 µM (top of the series); further: nearly all actives have a fitted effect of over 65% in size
How it was run: as §3

[16] = Quantitative High-Throughput drug screen in 47 multiple myeloma cell lines against the NCATS MIPE library collection: KMS20_JCRB cell viability assay (AID 1918973); further: nearly all actives have a fitted effect of over 45% in size
How it was run: as §1

[17] = Quantitative High-Throughput drug screen in 47 multiple myeloma cell lines against the NCATS MIPE library collection: MOLP8_DSMZ cell viability assay (AID 1918977); further: nearly all actives have a fitted effect of over 45% in size
How it was run: as §3

[18] = Quantitative High-Throughput drug screen in 47 multiple myeloma cell lines against the NCATS MIPE library collection: KMS34_JCRB cell viability assay (AID 1918985); further: nearly all actives have a fitted effect of over 40% in size
How it was run: as §3

[19] = Quantitative High-Throughput drug screen in 47 multiple myeloma cell lines against the NCATS MIPE library collection: OCIMY5_PLB cell viability assay (AID 1918988); further: nearly all actives have a fitted effect of over 65% in size
How it was run: as §3
Potency means the concentration at half of the fitted maximal effect.

Structure (SMILES) | Potency [1] | Potency [2] | Potency [3] | Potency [4] | Potency [5] | Potency [6] | Potency [7] | Potency [8] | Potency [9] | Potency [10] | Potency [11] | Potency [12] | Potency [13] | Potency [14] | Potency [15] | Potency [16] | Potency [17] | Potency [18] | Potency [19]
COc1cc(O)c2c(c1)C(=O)c1cc(C)cc(O)c1C2=O | inactive | inactive | inactive | inactive | inactive | inactive | inactive | inactive | inactive |  |  |  |  |  |  |  |  |  | 
COc1ccc(C2CC(c3ccccc3)=NN2c2ccc(S(N)(=O)=O)cc2)cc1 (centres undefined) | 16.6 µM (active) | 8.33 µM (active) | 18.7 µM (active) | 11.8 µM (active) |  |  |  |  | 16.6 µM (active) | 23.5 µM (active) | 16.6 µM (active) | inactive |  |  |  |  |  |  | 
Clc1ccc(CCC(Cn2ccnc2)Sc2c(Cl)cccc2Cl)cc1 (centres undefined) | 16.6 µM (active) | 18.7 µM (active) |  | 14.8 µM (active) |  |  |  |  |  |  |  |  | 23.5 µM (active) | 26.4 µM (active) | 13.2 µM (active) |  |  |  | 
COC(=O)N[C@H](C(=O)N1CCC[C@@H]1c1ncc(-c2ccc(-c3ccc(-c4cnc([C@@H]5CCCN5C(=O)[C@@H](NC(=O)OC)C(C)C)[nH]4)cc3)cc2)[nH]1)C(C)C | 23.5 µM (active) | 23.5 µM (active) | 20.9 µM (active) | 16.6 µM (active) |  | 26.4 µM (active) |  | 18.7 µM (active) | 29.6 µM (active) |  | 26.4 µM (active) |  |  |  | 18.7 µM (active) |  |  |  | 
Oc1ccc(C2=Cc3ccc(O)cc3OC2)cc1 | 1.48 µM (active) | 2.09 µM (active) | 2.96 µM (active) |  | 8.33 µM (active) | 2.09 µM (active) |  |  |  | 3.32 µM (active) |  | 18.7 µM (active) | 2.35 µM (active) | 5.26 µM (active) | 1.32 µM (active) | 3.32 µM (active) | 2.35 µM (active) | 0.662 µM (active) | 2.96 µM (active)
O=C(O)CCC1CCC(c2cc(F)ccc2F)(S(=O)(=O)c2ccc(Cl)cc2)CC1 (centres undefined) | 8.33 µM (active) | 2.64 µM (active) |  | 13.2 µM (active) | inactive | 8.33 µM (active) | inactive | inactive | 16.6 µM (active) | 1.66 µM (active) |  | inactive |  |  | 2.64 µM (active) |  |  |  | inactive
Nc1ncnc2c1ncn2[C@@H]1O[C@@H](CO)[C@H](O)[C@H]1O | inactive | inactive | inactive | inactive | inactive | inactive | inactive | inactive |  | inactive |  | inactive |  |  |  |  | inactive |  | 
Cc1cc(OCCCc2c(C(=O)O)n(Cc3cccnc3)c3c(-c4c(COc5ccc(N6CCN([S+](C)(=O)[O-])CC6)cc5)nn(C)c4C)cccc23)cc(C)c1Cl | 20.9 µM (active) | inactive | 26.4 µM (active) | 6.62 µM (active) | 20.9 µM (active) | 3.32 µM (active) | 13.2 µM (active) |  | inactive | 18.7 µM (active) |  | 23.5 µM (active) |  | 14.8 µM (active) |  |  | 20.9 µM (active) |  | 23.5 µM (active)
COc1ccc(-c2nc(N3CCOCC3)c3sc(CN(C)c4ncc(C(=O)NO)cn4)cc3n2)cn1 | inactive | 0.001 µM (active) | inactive | 0.001 µM (active) | 0.0264 µM (active) |  | 0.0059 µM (active) |  | 0.001 µM (active) | inactive | inactive |  |  |  |  | inactive | inactive |  | 
CNC1CCC(N(Cc2cccc(-c3ccncc3)c2)C(=O)c2sc3c(F)ccc(F)c3c2Cl)CC1 (centres undefined) | 11.8 µM (active) | 18.7 µM (active) |  | 10.5 µM (active) | 16.6 µM (active) | 4.69 µM (active) | 23.5 µM (active) | 23.5 µM (active) | 11.8 µM (active) | 14.8 µM (active) | 18.7 µM (active) | 16.6 µM (active) |  | 26.4 µM (active) | 0.0662 µM (active) |  |  |  | 18.7 µM (active)
CN1[C@@H]2CCC[C@@H]1CC(NC(=O)c1nn(C)c3ccccc13)C2 (some centres undefined) | inactive | inactive | inactive | inactive |  | inactive |  | inactive | inactive | inactive |  | inactive |  |  |  |  |  | inactive | inactive
Cc1ccccc1C(C(=O)NC1CCCCC1)N(C(=O)Cn1ccnc1C)c1cccc(F)c1 (centres undefined) | 18.7 µM (active) | inactive | 8.33 µM (active) | 2.35 µM (active) |  | inactive |  | 13.2 µM (active) |  |  |  |  |  | 10.5 µM (active) |  |  |  | 20.9 µM (active) | 23.5 µM (active)
COc1cccc2c1CCCC2CCCN1CCN(C2CCCCC2)CC1 (centres undefined) | 18.7 µM (active) | 16.6 µM (active) | 23.5 µM (active) | 16.6 µM (active) |  |  |  |  | 16.6 µM (active) | 20.9 µM (active) |  | 14.8 µM (active) |  | 14.8 µM (active) | 13.2 µM (active) |  |  | inactive | 16.6 µM (active)
NC1=N[C@@]2(c3cc(NC(=O)c4ccc(F)cn4)ccc3F)COC[C@@H]2CS1 | 14.8 µM (active) | 0.264 µM (active) | inactive | 1.05 µM (active) |  |  |  |  | 0.418 µM (active) |  |  | inactive |  |  |  |  |  |  | 23.5 µM (active)
CO[C@@H](C(=O)N1Cc2[nH]nc(NC(=O)c3ccc(N4CCN(C)CC4)cc3)c2C1)c1ccccc1 | 16.6 µM (active) | 23.5 µM (active) |  |  |  | 11.8 µM (active) | inactive |  | 18.7 µM (active) | 20.9 µM (active) |  | 6.62 µM (active) | 1.87 µM (active) |  | 0.332 µM (active) | 16.6 µM (active) |  |  | 6.62 µM (active)
N#CC(=C(N)Sc1ccccc1N)C(C#N)=C(N)Sc1ccccc1N | 8.33 µM (active) | 18.7 µM (active) | inactive | 23.5 µM (active) | 1.32 µM (active) | 14.8 µM (active) | inactive |  | 10.5 µM (active) |  | 1.18 µM (active) |  |  |  | 0.662 µM (active) |  |  |  | 
C[N+]1(C)[C@@H]2CC(OC(=O)[C@H](CO)c3ccccc3)C[C@H]1[C@H]1O[C@@H]12 (some centres undefined) |  | inactive | inactive | inactive | inactive | inactive | inactive | inactive | inactive |  | inactive | inactive |  |  |  |  | inactive | inactive | 
CO[C@H]1C[C@@H]2CC[C@@H](C)[C@@](O)(O2)C(=O)C(=O)N2CCCC[C@@H]2C(=O)O[C@H]([C@@H](C)C[C@@H]2CC[C@H](O)[C@H](OC)C2)CC(=O)[C@H](C)C=C(C)[C@@H](O)[C@@H](OC)C(=O)[C@H](C)C[C@H](C)C=CC=CC=C1C | 18.7 µM (active) |  |  |  | inactive |  |  | inactive | inactive |  | inactive | inactive |  |  | 14.8 µM (active) |  |  |  | 
CO[C@H]1C[C@@H]2CC[C@@H](C)[C@@](O)(O2)C(=O)C(=O)N2CCCC[C@@H]2C(=O)O[C@H]([C@H](C)C[C@@H]2CC[C@H](OC(=O)C(C)(CO)CO)[C@H](OC)C2)CC(=O)[C@H](C)C=C(C)[C@@H](O)[C@@H](OC)C(=O)[C@H](C)C[C@H](C)C=CC=CC=C1C | 13.2 µM (active) |  |  |  |  | 18.7 µM (active) |  |  |  | inactive |  |  |  |  | 14.8 µM (active) |  |  |  | 
CCN(CC)CCOc1ccc(C(=C(Cl)c2ccccc2)c2ccccc2)cc1 | inactive |  | inactive |  |  |  | inactive |  |  |  | inactive | inactive | 18.7 µM (active) | inactive |  |  | inactive |  | 
COc1ccc(-n2c(C)c([N+](=O)[O-])c3ccc(O)cc32)cc1 | 26.4 µM (active) |  |  |  |  |  | inactive |  |  | 0.833 µM (active) | 16.6 µM (active) | inactive |  |  | 14.8 µM (active) |  | inactive |  | 
